This is an account of results in the supplement of paper PMC10849652.

Assay in all cases: log2 fold change, soluble protein after heating vs DMSO (PISA); higher = thermal stabilisation; K562 cells, 10 uM, 30 min; active = over 0.2 and 3.5 SD of the protein, either way, in both replicates (recomputed)
Compound in experiment [1]: CS(=O)(=O)c1ccc(-c2cnc(N)c(C(=O)Nc3ccccc3)n2)cc1
In a few lines: (§1)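 For each measurement, 10 μM compound was applied for 30 min to K562 cells at 2×10^6 cells/mL. Aliquots were heated for 3 min across 48°C-58°C, pooled, and extracted in PBS with 0.5% NP-40 at 4°C; the supernatant after 21,000xg for 90 min was soluble protein. This was quantified by TMTpro 16plex LC-MS/MS with channel sums equalised, and thermal stability was reported relative to control samples from duplicates, on a log2 fold-change scale.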

Compound in the next experiment: C[C@@H](Oc1cc(-c2cnn(C3CCNCC3)c2)cnc1N)c1c(Cl)ccc(F)c1Cl [crizotinib]
In a few lines:
as §1

Compound in experiment [2]: C[C@@H]1COCCN1C2=NC(=NC(=C2)C3(CC3)S(=O)(=O)C)C4=C5C=CNC5=CC=C4
In a few lines: as §1

Compound in experiment [3]: C[C@H](C1=CC=C(C=C1)C(=O)NC2=C3C=CNC3=NC=C2)N
In a few lines: as §1

Compound in the next experiment: C[C@H](Nc1ncnc2nc[nH]c12)c1cc2cccc(Cl)c2c(=O)n1-c1ccccc1 [duvelisib]
In a few lines:
as §1

Compound in a further experiment: Cc1cc(Nc2cc(CN3CCOCC3)c3nc(C)c(Cc4ccc(Cl)cc4F)n3n2)n[nH]1 [gandotinib]
In a few lines: as §1

Compound in a further experiment: Cc1cc(Nc2cc(N3CCN(C)CC3)nc(Sc3ccc(NC(=O)C4CC4)cc3)n2)n[nH]1 [tozasertib]
In a few lines: as §1

Compound in experiment [4]: Cc1cc(SCc2sc(-c3ccc(C(F)(F)F)cc3)nc2C)ccc1OCC(=O)O
In a few lines:
as §1

Compound in the next experiment: Cc1ccc(-n2nc(C(C)(C)C)cc2NC(=O)Nc2ccc(OCCN3CCOCC3)c3ccccc23)cc1 [doramapimod]
In a few lines: as §1

Compound in a further experiment: Cc1ccc(C(=O)N(CCCN)[C@@H](c2nc3cc(Cl)ccc3c(=O)n2Cc2ccccc2)C(C)C)cc1 [ispinesib]
In a few lines: as §1

About 7,900 targets were measured; listed, in parts, are those with a hit and a random draw of the rest. About 0.6% of all pairs of compound and target were hits. Values without a mark were called inactive.

Chain of UniProt O00170 (O00170 whole entry, looked up): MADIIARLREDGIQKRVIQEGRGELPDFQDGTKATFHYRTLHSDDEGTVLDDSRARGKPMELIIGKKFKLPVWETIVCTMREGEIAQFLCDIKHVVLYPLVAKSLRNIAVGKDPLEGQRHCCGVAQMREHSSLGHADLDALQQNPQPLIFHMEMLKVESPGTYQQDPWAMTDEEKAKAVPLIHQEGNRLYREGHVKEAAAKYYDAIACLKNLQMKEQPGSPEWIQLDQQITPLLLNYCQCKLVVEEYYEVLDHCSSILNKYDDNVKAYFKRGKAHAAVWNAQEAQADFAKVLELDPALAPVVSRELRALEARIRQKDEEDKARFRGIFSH
Chain of UniProt P63010 (P63010 whole entry, looked up): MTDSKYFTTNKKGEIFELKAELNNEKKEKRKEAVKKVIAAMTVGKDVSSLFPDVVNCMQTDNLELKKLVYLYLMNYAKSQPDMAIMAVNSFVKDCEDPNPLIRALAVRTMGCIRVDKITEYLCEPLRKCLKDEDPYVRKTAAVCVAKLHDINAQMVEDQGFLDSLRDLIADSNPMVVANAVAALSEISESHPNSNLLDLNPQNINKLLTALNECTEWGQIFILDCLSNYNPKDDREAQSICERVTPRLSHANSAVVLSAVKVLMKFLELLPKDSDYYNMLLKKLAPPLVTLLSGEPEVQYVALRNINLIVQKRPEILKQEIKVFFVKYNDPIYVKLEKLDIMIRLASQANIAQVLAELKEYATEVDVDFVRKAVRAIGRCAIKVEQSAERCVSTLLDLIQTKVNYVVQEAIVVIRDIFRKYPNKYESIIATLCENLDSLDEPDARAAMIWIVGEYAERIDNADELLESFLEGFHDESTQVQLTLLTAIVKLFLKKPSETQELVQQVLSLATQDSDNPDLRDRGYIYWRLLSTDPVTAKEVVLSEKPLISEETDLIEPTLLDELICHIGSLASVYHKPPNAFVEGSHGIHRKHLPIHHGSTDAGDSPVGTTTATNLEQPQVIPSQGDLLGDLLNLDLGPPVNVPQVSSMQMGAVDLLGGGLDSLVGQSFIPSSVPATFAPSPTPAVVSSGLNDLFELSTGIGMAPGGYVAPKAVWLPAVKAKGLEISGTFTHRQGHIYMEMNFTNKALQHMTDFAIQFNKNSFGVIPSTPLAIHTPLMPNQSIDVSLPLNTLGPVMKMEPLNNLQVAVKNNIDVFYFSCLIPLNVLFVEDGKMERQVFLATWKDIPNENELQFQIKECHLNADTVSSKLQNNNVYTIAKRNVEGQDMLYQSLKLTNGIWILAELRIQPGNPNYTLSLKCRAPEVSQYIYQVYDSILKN
Chain of UniProt Q9BX63 (Q9BX63 whole entry, looked up): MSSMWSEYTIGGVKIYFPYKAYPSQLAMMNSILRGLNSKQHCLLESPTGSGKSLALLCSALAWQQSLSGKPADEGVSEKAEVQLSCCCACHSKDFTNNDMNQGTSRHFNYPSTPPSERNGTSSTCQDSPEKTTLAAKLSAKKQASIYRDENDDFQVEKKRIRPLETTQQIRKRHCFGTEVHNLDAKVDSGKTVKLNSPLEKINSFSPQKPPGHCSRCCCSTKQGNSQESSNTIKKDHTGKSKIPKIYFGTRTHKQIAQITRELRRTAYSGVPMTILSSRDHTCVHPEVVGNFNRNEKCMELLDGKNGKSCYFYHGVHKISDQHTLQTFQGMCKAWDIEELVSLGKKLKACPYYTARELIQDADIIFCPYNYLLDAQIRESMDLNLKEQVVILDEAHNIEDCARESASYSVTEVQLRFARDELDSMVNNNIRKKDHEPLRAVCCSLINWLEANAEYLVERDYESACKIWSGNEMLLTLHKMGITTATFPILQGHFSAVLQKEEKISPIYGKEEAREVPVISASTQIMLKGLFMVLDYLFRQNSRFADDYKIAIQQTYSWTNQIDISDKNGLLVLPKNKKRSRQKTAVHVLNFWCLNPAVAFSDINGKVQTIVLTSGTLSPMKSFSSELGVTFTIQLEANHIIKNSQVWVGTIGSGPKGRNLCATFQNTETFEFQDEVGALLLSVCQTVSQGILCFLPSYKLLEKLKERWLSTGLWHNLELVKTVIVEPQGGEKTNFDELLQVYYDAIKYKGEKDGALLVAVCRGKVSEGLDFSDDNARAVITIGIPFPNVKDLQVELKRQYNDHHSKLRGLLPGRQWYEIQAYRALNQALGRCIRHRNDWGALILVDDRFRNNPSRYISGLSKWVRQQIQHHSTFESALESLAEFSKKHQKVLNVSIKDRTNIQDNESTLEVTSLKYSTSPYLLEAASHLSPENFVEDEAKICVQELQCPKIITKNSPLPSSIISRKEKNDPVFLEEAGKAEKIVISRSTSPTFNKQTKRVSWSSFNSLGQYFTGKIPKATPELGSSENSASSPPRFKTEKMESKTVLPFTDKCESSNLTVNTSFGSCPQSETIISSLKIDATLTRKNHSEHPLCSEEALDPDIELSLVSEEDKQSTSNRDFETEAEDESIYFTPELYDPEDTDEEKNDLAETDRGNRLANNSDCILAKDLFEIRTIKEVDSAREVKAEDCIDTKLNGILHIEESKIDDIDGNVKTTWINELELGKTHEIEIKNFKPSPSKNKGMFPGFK
Chain of UniProt Q8NHH9 (Q8NHH9 whole entry, looked up): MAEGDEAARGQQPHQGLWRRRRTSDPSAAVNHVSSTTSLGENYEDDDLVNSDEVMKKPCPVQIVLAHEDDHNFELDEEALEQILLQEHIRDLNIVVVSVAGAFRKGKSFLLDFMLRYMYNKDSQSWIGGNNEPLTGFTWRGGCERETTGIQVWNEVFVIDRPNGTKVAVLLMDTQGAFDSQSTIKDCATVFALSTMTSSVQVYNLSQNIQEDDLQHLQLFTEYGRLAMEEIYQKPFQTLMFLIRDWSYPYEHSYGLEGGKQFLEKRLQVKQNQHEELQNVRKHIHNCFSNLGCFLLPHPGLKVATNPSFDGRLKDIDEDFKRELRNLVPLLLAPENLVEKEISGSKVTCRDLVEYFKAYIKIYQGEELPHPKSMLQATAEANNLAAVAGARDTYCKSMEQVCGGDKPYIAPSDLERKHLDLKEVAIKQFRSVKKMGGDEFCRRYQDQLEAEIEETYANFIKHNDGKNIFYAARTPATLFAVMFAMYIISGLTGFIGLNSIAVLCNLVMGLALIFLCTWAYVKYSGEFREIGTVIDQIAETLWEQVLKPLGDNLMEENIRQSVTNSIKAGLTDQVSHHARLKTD
Chain of UniProt Q86UU0 (Q86UU0 whole entry, looked up): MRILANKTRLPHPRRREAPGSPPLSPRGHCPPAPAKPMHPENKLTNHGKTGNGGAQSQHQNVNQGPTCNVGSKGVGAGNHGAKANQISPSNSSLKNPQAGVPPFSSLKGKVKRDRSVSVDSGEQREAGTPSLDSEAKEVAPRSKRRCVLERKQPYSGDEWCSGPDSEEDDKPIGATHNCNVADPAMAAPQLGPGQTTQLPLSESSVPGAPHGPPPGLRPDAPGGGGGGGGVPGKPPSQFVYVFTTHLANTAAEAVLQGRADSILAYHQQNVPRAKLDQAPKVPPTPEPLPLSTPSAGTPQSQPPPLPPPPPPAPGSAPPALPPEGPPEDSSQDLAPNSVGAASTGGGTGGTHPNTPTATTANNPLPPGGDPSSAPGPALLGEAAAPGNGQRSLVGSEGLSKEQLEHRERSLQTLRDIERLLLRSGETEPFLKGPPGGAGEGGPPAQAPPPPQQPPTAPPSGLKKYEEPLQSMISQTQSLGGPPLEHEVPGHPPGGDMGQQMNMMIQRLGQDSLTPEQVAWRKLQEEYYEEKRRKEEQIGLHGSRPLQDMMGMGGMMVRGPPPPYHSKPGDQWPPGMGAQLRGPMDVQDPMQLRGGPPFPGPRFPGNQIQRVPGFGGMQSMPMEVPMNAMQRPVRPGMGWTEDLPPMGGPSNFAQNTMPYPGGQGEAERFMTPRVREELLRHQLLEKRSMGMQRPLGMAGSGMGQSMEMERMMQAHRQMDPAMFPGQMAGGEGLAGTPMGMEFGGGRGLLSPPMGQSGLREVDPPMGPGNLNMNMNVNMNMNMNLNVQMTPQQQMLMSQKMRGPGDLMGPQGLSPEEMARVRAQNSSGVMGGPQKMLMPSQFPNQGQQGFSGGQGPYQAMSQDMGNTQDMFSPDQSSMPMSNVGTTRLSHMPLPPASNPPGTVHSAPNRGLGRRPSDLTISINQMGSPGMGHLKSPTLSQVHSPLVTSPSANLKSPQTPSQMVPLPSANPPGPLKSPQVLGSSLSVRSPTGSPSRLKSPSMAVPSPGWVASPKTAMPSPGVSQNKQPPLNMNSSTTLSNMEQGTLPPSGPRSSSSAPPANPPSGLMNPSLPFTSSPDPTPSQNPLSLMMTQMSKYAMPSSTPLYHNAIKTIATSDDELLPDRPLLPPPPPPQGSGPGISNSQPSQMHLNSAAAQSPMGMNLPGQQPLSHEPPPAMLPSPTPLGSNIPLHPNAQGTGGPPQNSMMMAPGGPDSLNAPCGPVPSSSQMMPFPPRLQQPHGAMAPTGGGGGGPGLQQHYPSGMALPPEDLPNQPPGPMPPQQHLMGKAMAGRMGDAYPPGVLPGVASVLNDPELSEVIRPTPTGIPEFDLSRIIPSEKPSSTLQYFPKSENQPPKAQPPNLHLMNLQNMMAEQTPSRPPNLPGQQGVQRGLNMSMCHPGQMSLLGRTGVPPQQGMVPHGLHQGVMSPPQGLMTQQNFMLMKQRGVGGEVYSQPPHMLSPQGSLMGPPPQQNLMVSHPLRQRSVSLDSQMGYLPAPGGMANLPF
Chain of UniProt Q9Y2Y0 (Q9Y2Y0 whole entry, looked up): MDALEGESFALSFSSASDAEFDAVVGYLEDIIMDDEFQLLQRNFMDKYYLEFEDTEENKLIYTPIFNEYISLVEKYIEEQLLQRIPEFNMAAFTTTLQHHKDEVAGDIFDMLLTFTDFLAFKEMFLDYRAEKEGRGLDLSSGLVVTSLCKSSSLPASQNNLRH
Chain of UniProt P36405 (P36405 whole entry, looked up): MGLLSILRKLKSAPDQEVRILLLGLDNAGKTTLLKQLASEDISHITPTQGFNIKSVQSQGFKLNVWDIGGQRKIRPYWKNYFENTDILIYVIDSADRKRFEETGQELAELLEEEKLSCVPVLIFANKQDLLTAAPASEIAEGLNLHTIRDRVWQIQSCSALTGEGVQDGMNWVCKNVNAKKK

With AGRN (UniProt O00468), the log2 fold change in experiment [1] was -0.078; with crizotinib, -0.01; in [2] it was -0.073; in experiment [3], -0.021; with duvelisib it was -0.162; in the experiment with gandotinib, -0.012. The log2 fold change was 0.026 in the experiment with tozasertib, 0.24 in [4], 0.062 with doramapimod and 0.009 with ispinesib.
Take ARL2BP (UniProt Q9Y2Y0): the log2 fold change in experiment [1] was 0.077; in the experiment with crizotinib, -0.128; in experiment [2], -0.017; in [3], -0.038; with duvelisib it was -0.004; in the experiment with gandotinib, -0.166. In addition, the log2 fold change with tozasertib was 0.006; in [4], 0.044; with doramapimod, 0.101; with ispinesib, -0.042.
As for ACAD9 (UniProt Q9H845), the log2 fold change in experiment [1] was 0.01; with crizotinib it was 0.035; in experiment [2], 0.021; in experiment [3], -0.061; in the experiment with duvelisib, 0.048; with gandotinib, -0.03. The log2 fold change with tozasertib was -0.016; in experiment [4], -0.052; with doramapimod, -0.002; with ispinesib, 0.059.
BTAF1 (UniProt O14981): the log2 fold change was 0.055 in experiment [1]; -0.076 in the experiment with crizotinib; 0.094 in [2]; 0.041 in [3]; -0.016 in the experiment with duvelisib; -0.05 in the experiment with gandotinib. The log2 fold change with tozasertib is 0.015; in experiment [4], 0.044; with doramapimod, 0.006; with ispinesib, 0.016.
Take AGPS (UniProt O00116): the log2 fold change in [1] was 0.016; with crizotinib, -0.038; in experiment [2] it was 0.048; in experiment [3], -0.053; with duvelisib it was 0.099; in the experiment with gandotinib, -0.047. Moreover, the log2 fold change with tozasertib is -0.005; in experiment [4], 0.19; with doramapimod, 0.018; in the experiment with ispinesib it was 0.015.
ATP11A (UniProt P98196): the log2 fold change in experiment [1] is 0.017; in the experiment with crizotinib, 0.042; in experiment [2], 0.032; in [3], -0.103; with duvelisib it was -0.025; with gandotinib it was 0.027. Also, the log2 fold change with tozasertib was -0.017; in [4] it was -0.055; with doramapimod, 0.018; with ispinesib, 0.092.
With ARL3 (UniProt P36405), the log2 fold change in [1] is 0.029; in the experiment with crizotinib, 0.041; in experiment [2] it was 0.019; in experiment [3], -0.017; with duvelisib, 0.08; with gandotinib, 0.025. Moreover, the log2 fold change in the experiment with tozasertib is 0.033; in [4], -0.012; with doramapimod, -0.003; in the experiment with ispinesib it was 0.063.
Turning to AP2B1 isoform 2 (UniProt P63010), the log2 fold change in [1] is 0.022; with crizotinib, -0.029; in [2] it was -0.005; in experiment [3], -0.161; with duvelisib, 0.004; in the experiment with gandotinib, 0.016. Further, the log2 fold change with tozasertib is -0.056; in [4] it was 0.007; in the experiment with doramapimod, -0.006; with ispinesib, 0.014.
On to AIP (UniProt O00170), for which the log2 fold change in [1] is 0.031; in the experiment with crizotinib it was 0.039; in [2], 0.075; in experiment [3], -0.055; in the experiment with duvelisib, 0.014; in the experiment with gandotinib, -0.058. In addition, the log2 fold change with tozasertib was 0.064; in experiment [4], 0.038; with doramapimod, -0.024; in the experiment with ispinesib, 0.011.
Take ALDH2 (UniProt P05091): the log2 fold change was -0.047 in [1]; -0.044 with crizotinib; 0.051 in experiment [2]; -0.038 in experiment [3]; 0.056 in the experiment with duvelisib; -0.088 with gandotinib. Further, the log2 fold change with tozasertib was -0.039; in experiment [4], 0.022; with doramapimod it was 0.033; in the experiment with ispinesib, -0.023.
For the target BCL9L (UniProt Q86UU0), the log2 fold change was 0.029 in [1]; 0.085 with crizotinib; 0.018 in experiment [2]; -0.002 in experiment [3]; -0.011 in the experiment with duvelisib; 0.097 in the experiment with gandotinib. For the same target, the log2 fold change is -0.076 with tozasertib, -0.112 in experiment [4], 0.006 with doramapimod and 0.025 with ispinesib.
ATL2 (UniProt Q8NHH9): the log2 fold change in experiment [1] is 0.078; with crizotinib, -0.031; in experiment [2] it was -0.003; in [3] it was -0.014; with duvelisib it was 0.052; in the experiment with gandotinib, -0.035. Moreover, the log2 fold change is -0.062 in the experiment with tozasertib, 0.056 in [4], -0.018 with doramapimod and 0.376 (active) with ispinesib.
On to AARS2 (UniProt Q5JTZ9), for which the log2 fold change in experiment [1] is 0.017; with crizotinib it was -0.04; in experiment [2], 0.138; in experiment [3], -0.03; in the experiment with duvelisib it was 0.053; with gandotinib it was -0.058. For the same target, the log2 fold change was -0.039 in the experiment with tozasertib, 0.036 in experiment [4], 0.026 with doramapimod and -0.223 (active) in the experiment with ispinesib.
As for BRIP1 (UniProt Q9BX63), the log2 fold change in experiment [1] is 0.13; in the experiment with crizotinib, 0.019; in experiment [2] it was 0.151; in [3], -0.005; in the experiment with duvelisib, 0.042; in the experiment with gandotinib it was -0.035. The log2 fold change in the experiment with tozasertib is 0.183; in [4], 0.009; with doramapimod it was -0.088; with ispinesib it was 0.018.
On to ATP23 (UniProt Q9Y6H3), for which the log2 fold change was -0.002 in [1]; -0.116 in the experiment with crizotinib; 0.044 in experiment [2]; 0.072 in experiment [3]; -0.124 with duvelisib; -0.128 in the experiment with gandotinib. Moreover, the log2 fold change was 0.002 with tozasertib, 0.046 in [4], -0.051 with doramapimod and -0.188 with ispinesib.
